Only some compounds are listed: those with a hit (about 1.5% of all), similar ones and a draw of the others.
GLD-1 TGE inh – GLD-1/TGE RNA complex disruptors, primary screen, biochemical, fluorescence polarization. inhibition, % at 5.96 µM. 320,000 tested, 0.44% active. purified GLD-1 + fluorescein TGE RNA. AID 2280, 2010;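 active means percent inhibition above a per-plate cutoff, the plate mean of test compounds plus 3 SD, cut at about 30% in these data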;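 further: 0% = DMSO wells with GLD-1 and probe and 100% = wells lacking GLD-1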
MCL1 BIM primary – inhibitors of MCL1 binding to BIM-BH3, primary screen, biochemical, fluorescence polarization; inhibition, % at 10.9 µM; 320,000 tested, 0.68% active; Induced myeloid leukemia cell differentiation protein Mcl-1 (Homo sapiens), Q07820; AID 2057, 2009; GST-MCL1 / FITC-Bim-BH3 fluorescence polarization;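 active means inhibition above the mean inhibition of all tested compounds plus 3 SD, set per campaign, cut at about 40% in these data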;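 further: 0% = DMSO wells and 100% = unlabeled Bim-BH3 peptide control; higher means more loss of mP so more displacement of Bim peptide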
MEX-5 binding – MEX-5 zinc finger RNA-binding disruptors – biochemical, C. elegans, fluorescence polarization, MLPCN library, primary screen. Zinc finger protein mex-5 (Caenorhabditis elegans), Q9XUB2. MEX-5/FITC-TCR2 RNA binding; hits give low values. activity score (negative = inhibition of binding), % at 10 µM. 300,000 tested, 0.38% active. AID 1832, 2009;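 active means inhibition past about -25% in most replicates, and total fluorescence under double the plate's negative control median, limit read from the data; inconclusive means replicates evenly split on the limit, or fluorescence at least double controls; inactive means too little inhibition in most replicates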;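 further: 0% = DMSO and -100% = 5 µM competing unlabeled TCR2 RNA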
Target sequence (Q9XUB2 whole entry, looked up): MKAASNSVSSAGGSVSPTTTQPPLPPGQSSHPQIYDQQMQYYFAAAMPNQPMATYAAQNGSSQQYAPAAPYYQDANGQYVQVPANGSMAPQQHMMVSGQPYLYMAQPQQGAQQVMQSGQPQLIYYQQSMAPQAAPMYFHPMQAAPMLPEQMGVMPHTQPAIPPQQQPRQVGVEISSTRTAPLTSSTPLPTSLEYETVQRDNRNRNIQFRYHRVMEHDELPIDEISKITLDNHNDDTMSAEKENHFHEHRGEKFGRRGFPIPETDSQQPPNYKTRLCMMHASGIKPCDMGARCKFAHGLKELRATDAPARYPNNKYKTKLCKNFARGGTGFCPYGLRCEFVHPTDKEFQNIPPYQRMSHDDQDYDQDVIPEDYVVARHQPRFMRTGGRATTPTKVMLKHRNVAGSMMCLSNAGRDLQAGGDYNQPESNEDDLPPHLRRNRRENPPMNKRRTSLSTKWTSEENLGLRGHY
Bcl-xL primary – inhibitors of human Bcl-xL, primary screen, biochemical, fluorescence polarization, HTS. Bcl-2-like protein 1 (Homo sapiens), Q07817. GST-Bcl-xL / FITC-Bim BH3 peptide fluorescence polarization. inhibition, % at 10.9 µM. 320,000 tested, 0.7% active;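 active means inhibition above the mean of all tested compounds plus 3 SD, cutoff set per campaign, cut at about 30% in these data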;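 further: 0% = DMSO wells and 100% = unlabeled Bim-BH3 peptide competitor; inhibitors lower millipolarization by displacing the labeled peptide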
E coli Lon inh – inhibitors of E. coli Lon protease, primary screen, biochemical, fluorescence polarization; P0A9M0; purified E. coli Lon protease; inhibition, % at 7.94 µM; 360,000 tested, 0.42% active; in the data active means inhibition above about 13%, passing the limit was not always enough;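 further: 0% = enzyme with probe and DMSO and 100% = no enzyme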
EBV gp42 block – Epstein-Barr virus gp42 inhibitors, primary screen, biochemical, uHTS, fluorescence polarization | AID 1085, 2008 | Glycoprotein 42 (Epstein-Barr virus (strain AG876)), Q1HVG2 | inhibition, % (tested at 21.74 µM) | Fluorescence polarization binding assay, mP read-out | 220,000 tested, 0.42% active; in the data active means inhibition above about 50%
Bcl-xL conf – Bcl-xL inhibitors blocking Bim BH3 binding, confirmation, counter-screen for MCL1 inhibitor project, biochemical, fluorescence polarization. GST-Bcl-xL / FITC-Bim BH3 peptide FP binding. shares compounds with MCL1 BIM primary. 1,700 tested, 54% active. inhibition, % at 10.9 µM;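 active means inhibition above a cutoff equal to the mean inhibition of all tested compounds plus 3 SD, cut at about 30% in these data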;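 further: 0% = DMSO wells and 100% = unlabeled Bim BH3 control peptide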
MCL1 inh confirm – inhibitors of MCL1 binding to BIM-BH3, confirmation, biochemical, fluorescence polarization, triplicate | shares compounds with MCL1 BIM primary | GST-MCL1 / FITC-Bim-BH3 fluorescence polarization | 1,700 tested, 61% active | inhibition, % at 10.9 µM;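 active means inhibition above the average of all tested compounds plus 3 SD, cut at about 40% in these data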;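 further: 0% = DMSO wells and 100% = unlabeled Bim-BH3 control peptide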
* hit, by the source's call.

What do the screens show for `COC(=O)C(N)Cc1ccc(O)cc1` (centres undefined)?
GLD-1 TGE inh: -0.9; MCL1 BIM primary: 0.1; MEX-5 binding: -0.6; Bcl-xL primary: -0.7; E coli Lon inh: -1.4; EBV gp42 block: -30.1

How did O=C1COc2ccc(C(=O)COC(=O)/C=C/c3ccc(Br)o3)cc2N1 do in these assays?
GLD-1 TGE inh: -6.0; MCL1 BIM primary: 72.9*; MEX-5 binding: 6.4; Bcl-xL primary: 14.0; E coli Lon inh: -24.4; Bcl-xL conf: 4.2; MCL1 inh confirm: 50.7*

How did COc1cc(NC(C)C(=O)N2CC(C)OC(C)C2)cc(OC)c1 (centres undefined) do in these assays?
GLD-1 TGE inh: -23.1; MCL1 BIM primary: 82.2*; MEX-5 binding: -1.7; Bcl-xL primary: 72.5*; E coli Lon inh: 14.7; EBV gp42 block: 4.2; Bcl-xL conf: 16.0; MCL1 inh confirm: 15.2

What do the screens show for `Cc1ccc2[nH]c(=O)c(C3C(C#N)=C(N)Oc4c3ccc3cccnc43)cc2c1` (centres undefined)?
GLD-1 TGE inh: -1.0; MCL1 BIM primary: 44.1*; MEX-5 binding: 1.6; Bcl-xL primary: 13.2; E coli Lon inh: -0.1; EBV gp42 block: -1.7; Bcl-xL conf: 36.6*; MCL1 inh confirm: 57.5*

How did Cc1cccc(N2C(=O)C(O)=C(C(=O)c3cccs3)C2c2ccc(C(C)C)cc2)n1 (centres undefined) do in these assays?
GLD-1 TGE inh: 2.9; MCL1 BIM primary: 4.7; MEX-5 binding: 1.4; Bcl-xL primary: 9.0; E coli Lon inh: 3.9; EBV gp42 block: 2.6

How did O=C(O)C1Nc2c(Cl)cc(Cl)c(Cl)c2C2C=CCC12 (centres undefined) do in these assays?
GLD-1 TGE inh: 14.5; MCL1 BIM primary: 102.7*; MEX-5 binding: -2.2; Bcl-xL primary: 65.3*; E coli Lon inh: -12.8; Bcl-xL conf: 123.0*; MCL1 inh confirm: 167.7*

Results for COc1ccc(NS(=O)(=O)c2cccc(C(=O)Nc3cccc(C(=O)O)c3)c2)cc1 ?
GLD-1 TGE inh: 6.4; MCL1 BIM primary: 68.2*; MEX-5 binding: -0.1; Bcl-xL primary: 4.4; E coli Lon inh: -2.1; Bcl-xL conf: -0.7; MCL1 inh confirm: -1.6

What do the screens show for `Cc1ccc(N2C(=O)[C@@H]3[C@H](C2=O)C2c4ccccc4C=CN2[C@@H]3C(=O)c2ccco2)c(C)c1` (some centres undefined)?
GLD-1 TGE inh: 62.0*; MCL1 BIM primary: 62.7*; MEX-5 binding: 4.7; Bcl-xL primary: 72.8*; E coli Lon inh: 2.9; Bcl-xL conf: 44.5*; MCL1 inh confirm: 58.8*

What do the screens show for `O=S(=O)([O-])C(c1ccccc1)[n+]1ccccc1` (centres undefined)?
GLD-1 TGE inh: -2.0; MCL1 BIM primary: 47.5*; MEX-5 binding: -0.2; Bcl-xL primary: 8.5; E coli Lon inh: -8.8; Bcl-xL conf: -1.4; MCL1 inh confirm: 2.0

What do the screens show for `CCOc1ccc2nc(SCC(=O)N3c4ccccc4Sc4ccccc43)sc2c1`?
GLD-1 TGE inh: 1.2; MCL1 BIM primary: 4.8; MEX-5 binding: -1.7; Bcl-xL primary: 2.4; E coli Lon inh: 15.7; EBV gp42 block: -2.7

Results for O=C(CNC(=O)OCc1ccccc1)Oc1ccc2ccc(=O)oc2c1 ?
GLD-1 TGE inh: 7.4; MCL1 BIM primary: 5.1; MEX-5 binding: 0.3; Bcl-xL primary: 5.2; E coli Lon inh: -6.5

How did O=C(CSc1nc(-c2ccccc2)cc(=O)[nH]1)N1CCOCC1 do in these assays?
GLD-1 TGE inh: 9.6; MCL1 BIM primary: 48.3*; MEX-5 binding: -0.7; Bcl-xL primary: 5.7; E coli Lon inh: -11.4; EBV gp42 block: -24.4; Bcl-xL conf: 10.3; MCL1 inh confirm: 2.7

Source: PubChem BioAssay
